Lassa entry inh: qHTS for Inhibitors of binding or entry into cells for Lassa Virus | AID 540256, 2011 | 300,000 tested, 1.2% active | Potency, µM (top dose mostly 37.9 µM), for inactives: at the highest dose activity change, negative = inhibition, usual class: inhibitors | Lassa virus pseudotype entry inhibition, cell reporter; calls by dose curve; tested in HEK293 cells; note: potency is the fitted concentration of half-maximal effect; % is set by controls: 0 for no effect and ±100 for the full control effect; nearly all actives have a fitted effect of over 50% in size
MARV entry inh: qHTS for inhibitors of binding or entry into cells for Marburg Virus; Marburg virus pseudotyped entry inhibition, cell reporter; Potency, µM (series often up to 37.8 µM), inactives show top-dose activity change, negative = inhibition, hits mostly inhibitors; 300,000 tested, 1.8% active; AID 540276, 2011; calls by dose curve; tested in HEK293 cells; note: potency is the fitted concentration of half-maximal effect; % is set by controls: 0 for no effect and ±100 for the full control effect
Pf growth 48h: Primary qHTS for delayed death inhibitors of the malarial parasite plastid, 48 hour incubation | P. falciparum luciferase growth in erythrocytes, 48 h | Potency, µM (doses to about 28.7 µM), for the others: at the top dose activity change, negative = inhibition, most hits filed as inhibitors | 310,000 tested, 5.9% active | AID 504832, 2011; note: potency is the fitted concentration of half-maximal effect; % is set by controls: 0 for no effect and ±100 for the full control effect
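Firefly luciferase activity from engineered P. falciparum reports growth; inhibitors lower the luminescent signal. Cultures contained 2% hematocrit erythrocytes at 0.1% final parasitemia.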
Shiga inhibitor: A qHTS for Small Molecule Inhibitors of Shiga Toxin | Vero cells, Shiga toxin protein synthesis inhibition reporter | inhibition, % at 38.7 µM | 290,000 tested, 9.2% active | AID 2315, 2010; in the data active = inhibition mostly above about 28%, no sharp cut-off; inactive = mostly below about 43%; note: 0% is about no effect
Cycloheximide cs: Cycloheximide Counterscreen for Small Molecule Inhibitors of Shiga Toxin; max response, %; cell reporter, cycloheximide protein synthesis inhibition counterscreen; AID 2314, 2010; 300,000 tested, 12% active; in the data active = max response mostly above about 13%, no sharp cut-off; inactive = mostly below about 14%; note: read at 38.3 µM for the half of the compounds with a filed dose; 0% is about no effect
Pf growth 96h: Primary qHTS for delayed death inhibitors of the malarial parasite plastid, 96 hour incubation. P. falciparum luciferase reporter growth, 96 h. Potency, µM (series often up to 28.7 µM), for the others: at the top dose activity change, negative = inhibition, usual class: inhibitors. 320,000 tested, 6.9% active; note: potency is the fitted concentration of half-maximal effect; % is set by controls: 0 for no effect and ±100 for the full control effect
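Delayed-death screen, second-generation endpoint: infected erythrocytes, 2% hematocrit, 0.05% parasitemia final; 96 hours at 37 C, 5% CO2; luciferase detection reagent; luminescence decrease equals reduced growth.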
* hit, by the source's call; u = inconclusive; x = no result shown; + = active, no number; [ ] = another dose, or the depositor's remark. In the library only some 19% were active in any assay of this set; here they are far more common. Unless noted, calls come from the whole dose curve; as a rule, active = well fitted inhibition curve with a large enough effect; inconclusive = small, poorly fitted or top-dose-only effect, or another doubt; inactive = no such curve, though single readings can be large or run the other way.

SMILES | Lassa entry inh | MARV entry inh | Pf growth 48h | Shiga inhibitor | Cycloheximide cs | Pf growth 96h
O=C1N=C(N2CCOCC2)S/C1=C/c1ccc(-c2ccc(F)cc2)o1 | u | 2.5µM* | u | -9 | 2 | u
O=C1CSc2ccc(C(=O)O)cc2N1 | 0% | 4% | 3% | -9 | -3 | 12µM*
Cc1c(O)c(CN2CCCC2)cc2c1oc(=O)c1ccccc12 | -3% | -1% | 1.5µM* | -3 | -1 | 6%
CNC(=S)N(CCc1c(C)[nH]c2ccc(C)cc12)Cc1ccc(OC)c(OC)c1 | -18% | -23% | u | -9 | -5 | 10µM*
Cc1cc(C)nc(Nc2nc3ccccc3s2)n1 | -12% | 7%[46.1 µM] | 155% | 59* | 39* | 1.7µM*
COc1nc(NCCN2CCOCC2)nc(Nc2ccc([N+](=O)[O-])cc2)n1 | 0% | 2% | 18% | 0 | -1 | x
O=C(Nc1ccccc1-c1ccccc1)C1CCC1 | 8% | -4%[46.1 µM] | 22%[1.15 µM] | 53 | 26* | 75%
CC(=O)Nc1ccc(NC(=O)C(=O)NCC(c2ccco2)N2CCc3ccccc32)cc1 (stereo not drawn) | x | x | 13µM* | x | x | 10µM*
S=C1NC(c2ccccc2)=NCN1c1ccccc1 | 11% | u | x | 129 | 30* | 43%
CCOc1ccc(CCNC(=O)/C=C/c2ccco2)cc1OCC | x | x | -12% | 4 | 6 | u
COC(=O)[C@@]12OC[C@]34[C@H]([C@@H](O)[C@@H]1O)[C@@]1(C)C(=O)C(O[C@@H]5OC(CO)[C@@H](O)[C@@H](O)[C@@H]5O)=C[C@@H](C)[C@@H]1C[C@H]3OC(=O)[C@H](OC(=O)/C=C(\C)C(C)(C)OC(C)=O)[C@@H]24 (stereo partly drawn) | x | x | 2.6µM* | x | x | 4.7µM*
COC(=O)c1cc(C(=O)c2ccc(Cl)cc2Cl)cn1C | -7% | -3% | 4.7µM* | 27 | 11 | 5.2µM*
CSc1oc(-c2ccco2)nc1S(=O)(=O)c1ccc(C)cc1 | 11%[46.1 µM] | u | u | 2 | -2 | u
O=C(/C=C/c1cccs1)NC(=S)NNC(=O)c1ccccc1O | u | u | u | -9 | 9 | 18%
O=C(c1cc(-c2ccc(Cl)c(Cl)c2)on1)N1CCCC1 | x | x | 89% | 36* | 21* | -17%
CCCc1cc(=O)n2[nH]c(-c3ccc(C)cc3)cc2n1 | u | -9% | 38% | 73* | 39* | -16%
Fc1ccc(C2=CSC3=NCCN23)cc1 | 12% | 21%[46.1 µM] | 11% | 8 | 10 | 24%
Cc1cc(N2CCOCC2)nc(-c2ccccc2O)n1 | u | u | 14% | -6 | 9 | 2.3µM*
CCOC(=O)N1CCN(C(=O)c2ccc(NS(C)(=O)=O)cc2)CC1 | 2% | 15% | -2% | -9 | -3 | 27%
CN1CCN(S(=O)(=O)c2ccc(NC(=O)c3ccc(F)cc3)cc2)CC1 | 17% | 18% | -28% | -1 | 1 | -21%
Cc1ccc(C(=O)NC(=S)Nn2cnnc2)cc1 | 8% | 6% | 21% | 23 | 13 | 3%
Cc1ccc(C(=O)CSc2nsc(C)c2C#N)cc1 | u | 0% | 187% | + | 30* | 90%
C=CCNc1nc(C(=O)OCC(=O)c2cccc(Br)c2)cs1 | -9% | -23% | -8% | x | x | 28%
Cc1cc(C(=O)CSc2nnnn2C)c(C)n1CCc1ccc(F)cc1 | 8% | 2% | 6% | 17 | -2 | 15%
O=C(NC1CCCCCCC1)c1ccc(F)cc1 | -1%[46.1 µM] | u | -9% | 71* | 46* | 43%
SMILES | Lassa entry inh | MARV entry inh | Pf growth 48h | Shiga inhibitor | Cycloheximide cs | Pf growth 96h
Cc1ccc(-n2[nH]c(C)c(C=Nc3ccc4[nH]c(=O)[nH]c4c3)c2=O)cc1 | u | u | 10% | -12 | -3 | 0%
CCc1ccc(-c2nc(-c3ccncc3)no2)cc1 | u | 13µM* | 14% | 85* | 42* | -23%
Fc1ccccc1NC(=S)Nc1cccc2cnccc12 | x | -12%[46.1 µM] | -20% | -9 | 13 | 36%
O=C(OCc1cc(-c2ccccc2)no1)c1ccc2ccccc2n1 | 9% | -30% | 0% | -2 | -4 | 0%
COc1cc(NC(=O)C2C3C=CC(C3)C2C(=O)O)c(OC)cc1Cl (stereo not drawn) | 1% | -3% | 12% | -3 | 1 | -28%
COc1ccc(NC(=O)CN(c2ccc([N+](=O)[O-])cc2)S(=O)(=O)c2ccccc2)cc1 | u | u | u | 34 | 11 | -26%
CCOc1ccc(-n2c(N)c(-c3nc4ccccc4[nH]3)sc2=S)cc1 | 0% | -11% | -20% | -13 | 8 | x
O=C(O)c1ccc(N/N=C/c2cc(Br)cs2)cc1 | u | 5µM* | 187% | 29 | 25* | -11%
Cc1ccc(-c2onc(C)c2C)cc1S(=O)(=O)N1c2ccccc2CC1C (stereo not drawn) | -21%[46.1 µM] | x | x | x | x | x
Cc1cnn(-c2cc(Oc3ccccc3)ncn2)c1 | u | u | 84% | 112* | 52* | -15%
Cc1ccc(CSc2nnc(SCC(=O)N/N=C/c3ccccc3OCC(=O)O)s2)cc1 | x | x | 158% | 44* | 21* | 105%
Cc1cc(C)n2nc(SC(C)C(=O)N3CCCC3)nc2n1 (stereo not drawn) | -4% | 3% | u | x | x | -8%
CC(C)Cn1c(/C=N/Nc2nc3ccccc3[nH]2)nc2ccccc21 | u | u | 3.7µM* | 12 | 7 | 0.47µM*
COc1cc(OC)cc(C(=O)OCC(=O)N(C)c2ccccc2)c1 | -25%[46.1 µM] | 0%[46.1 µM] | 8% | -4 | -2 | 24%
COc1ccc2c(Cl)c(-c3nnc4n3CCCCC4)sc2c1 | 0% | -1% | x | 34 | 25* | -22%
CC(=O)c1cccc(NCc2ccccc2-c2nnc(-c3ccccc3)o2)c1 | 14%[46.1 µM] | 20%[46.1 µM] | x | x | x | x
O=C(N/N=C/c1cccc(O)c1)c1cc(-c2ccc3c(c2)OCO3)n[nH]1 | x | x | 15% | 12 | 10* | -16%
COc1cc2nc(NC(=O)c3ccc(S(=O)(=O)N4CCOCC4)cc3)sc2cc1OC | -2%[46.1 µM] | x | x | x | x | x
CC(/C=N\Nc1nnc2c(n1)[nH]c1c(C)cccc12)=C\c1ccco1 | -23% | u | u | 44 | 1 | 26%
CN(C)c1ccc(Nc2ccc([N+](=O)[O-])cn2)cc1 | -13%[46.1 µM] | -17%[46.1 µM] | 151% | 132* | 34* | -29%

Screening results deposited in PubChem by National Center for Advancing Translational Sciences (NCATS).
